In PubChem BioAssay (NCATS):

Assay: qHTS profiling of the MIPE4 collection as inhibitors of Plasmodium falciparum (DD2) proliferation (Rep 2) (AID 743346)
Details: P. falciparum Dd2 in erythrocytes, SYBR Green DNA, 72 h; at 28.5 µM
Method in brief: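 Erythrocytes infected with P. falciparum (0.3% parasitemia, 2.5% hematocrit) incubated with compounds 72 h at 37 C, 5% CO2. Lysis with saponin/Triton buffer containing SYBR Green I, overnight at room temperature in the dark; DNA fluorescence (485/535 nm) normalised to 0.29 uM artemisinin and DMSO.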

Question: For `O=c1cccc2n1CC1CNC[C@H]2C1`, which parasite growth, % of control (lower = inhibition) is on record?
Answer: 53.7%

Question: Which parasite growth, % of control (lower = inhibition) does the source give for `COc1cccc2c1[C@]13CCN(CC4CC4)[C@H](C2)[C@]1(OC)CCC(=O)C3` here?
Answer: 31.9%

Question: For `O=C(Nc1ccncc1)C(=O)c1cn(Cc2ccc(Cl)cc2)c2ccccc12`, which parasite growth, % of control (lower = inhibition) is on record?
Answer: 81.4%

Question: For `CCNC(=O)CC1N=C(c2ccc(Cl)cc2)c2cc(OC)ccc2-n2c(C)nnc21` (configuration not stated), which parasite growth, % of control (lower = inhibition) is on record?
Answer: 70.5%

Question: Which parasite growth, % of control (lower = inhibition) does the source give for `CCN1CCN(C(=O)Cc2ccc(Nc3ncc(F)c(Nc4ccc(C(=O)Nc5ccccc5Cl)cc4)n3)cc2)CC1` here?
Answer: 14.2%

Question: For `C[C@]12CC[C@H](O)CC1=CC[C@H]1[C@H]3CCC(=O)[C@@]3(C)CC[C@@H]12`, which parasite growth, % of control (lower = inhibition) is on record?
Answer: 108%

Question: For `CC(=CCCC1=CCC(C2=CC(=O)OC2O)OC1O)CCC1=C(C)CCCC1(C)C` (configuration not stated), which parasite growth, % of control (lower = inhibition) is on record?
Answer: 72%

Question: For `C[C@]12CC[C@@H]3[C@@H](CCC4=CC(=O)CC[C@@H]43)[C@@H]1CC[C@@H]2OC(=O)CCc1ccccc1`, which parasite growth, % of control (lower = inhibition) is on record?
Answer: 56.3%

Question: Which parasite growth, % of control (lower = inhibition) does the source give for `CSCC[C@@H](NC(=O)[C@@H](Cc1ccccc1)NC(=O)CNC(=O)CNC(=O)[C@@H](N)Cc1ccc(O)cc1)C(=O)O` here?
Answer: 89.9%

Question: Which parasite growth, % of control (lower = inhibition) does the source give for `C#CC1(O)CCC2C3CCC4=CC(=O)CCC4(C)C3CCC21C` (configuration not stated) here?
Answer: 88%

Question: For `CCC(=O)OC1CCC2C3CCC4=CC(=O)CC[C@@]4(C)C3CC[C@]12C` (some centres not stated), which parasite growth, % of control (lower = inhibition) is on record?
Answer: 125%

Question: With `O=C1CCC[C@@H]2[C@H]3CCCN4CCC[C@@H](CN12)[C@@H]34` as the compound, how does the parasite growth, % of control (lower = inhibition) read?
Answer: 95.1%

Question: With `COc1ccc(N(C(=O)Oc2c(C)cccc2C)c2ccnc(Nc3ccc(N4CCN(C)CC4)cc3)n2)c(OC)c1` as the compound, how does the parasite growth, % of control (lower = inhibition) read?
Answer: 20.9%

Question: With `COC1=C[C@@H]2[C@@H]3Cc4ccc(OC)c(O)c4[C@]2(CCN3C)CC1=O` as the compound, how does the parasite growth, % of control (lower = inhibition) read?
Answer: 34.6%

Question: With `CC=C(C)C(=O)O[C@H]1C(C)=C2[C@@H]3OC(=O)[C@@](C)(O)[C@@]3(O)[C@@H](OC(=O)CCC)C[C@](C)(OC(C)=O)[C@@H]2[C@@H]1OC(=O)CCCCCCC` as the compound, how does the parasite growth, % of control (lower = inhibition) read?
Answer: 16.2%

Question: Which parasite growth, % of control (lower = inhibition) does the source give for `C=C[C@@H]1CN2CCC1C[C@@H]2[C@@H](O)c1ccnc2ccccc12` (some centres not stated) here?
Answer: 45.8%

Question: With `C=C[C@@H]1CN2CCC1C[C@H]2[C@H](O)c1ccnc2ccccc12` (some centres not stated) as the compound, how does the parasite growth, % of control (lower = inhibition) read?
Answer: 46.5%

Question: Which parasite growth, % of control (lower = inhibition) does the source give for `C[C@@]12OC(=O)[C@]1([C@@H](O)[C@@H]1C=CCCC1)NC(=O)[C@H]2CCCl` here?
Answer: 10.7%

Question: Which parasite growth, % of control (lower = inhibition) does the source give for `COC[C@H]1OC(=O)c2coc3c2[C@@]1(C)C1=C(C3=O)[C@@H]2CC[C@H](O)[C@@]2(C)C[C@@H]1OC(C)=O` here?
Answer: 79.7%

Question: For `CC=C(C)C(=O)N[C@@H](c1ccccc1)[C@@H](O)C(=O)O[C@H]1C[C@@]2(O)[C@@H](OC(=O)c3ccccc3)[C@@H]3[C@]4(OC(C)=O)CO[C@@H]4C[C@H](O)[C@@]3(C)C(=O)[C@H](OC(C)=O)C(=C1C)C2(C)C`, which parasite growth, % of control (lower = inhibition) is on record?
Answer: 15.6%

Question: Which parasite growth, % of control (lower = inhibition) does the source give for `CCNC(=O)C[C@@H]1N=C(c2ccc(Cl)cc2)c2cc(OC)ccc2-n2c(C)nnc21` here?
Answer: 99.1%

Question: With `CCOP(=O)(OCC)C(C)NC(=O)N(CCCl)N=O` (configuration not stated) as the compound, how does the parasite growth, % of control (lower = inhibition) read?
Answer: 135%

Question: With `COc1ccc2c(c1)CN(C)CC2c1ccc(Cl)c(Cl)c1` (configuration not stated) as the compound, how does the parasite growth, % of control (lower = inhibition) read?
Answer: 15.9%

Question: With `C[C@@H]1O[C@@H](O[C@@H]2C=C3CC[C@@H]4[C@@H](CC[C@]5(C)[C@H](c6ccc(=O)oc6)CC[C@@]45O)[C@@]3(C)CC2)[C@H](O)[C@H](O)[C@H]1O` as the compound, how does the parasite growth, % of control (lower = inhibition) read?
Answer: 96.7%

Question: For `Cc1[nH]nc2ccc(-c3cncc(OC[C@@H](N)Cc4c[nH]c5ccccc45)c3)cc12`, which parasite growth, % of control (lower = inhibition) is on record?
Answer: 20.1%

Question: Which parasite growth, % of control (lower = inhibition) does the source give for `CO[C@H]1CCC(O[C@H]2C[C@H]([C@]3(C)CC[C@]4(C[C@H](O)[C@@H](C)[C@@H]([C@@H](C)C=C(C)C(=O)[C@H](C)C[C@H](C)C(=O)O)O4)O3)O[C@]3(O[C@@H]([C@H]4O[C@@](O)(CO)[C@H](C)C[C@H]4C)C[C@H]3C)[C@H]2C)O[C@H]1C` (some centres not stated) here?
Answer: 23.1%

Question: Which parasite growth, % of control (lower = inhibition) does the source give for `CC(=Cc1csc(C)n1)[C@@H]1C[C@H]2O[C@]2(C)CCC[C@H](C)[C@@H](O)[C@@H](C)C(=O)C(C)(C)[C@@H](O)CC(=O)O1` here?
Answer: 35.2%
